Screening results as filed in PubChem BioAssay.
Hits are enriched below; roughly 3.9% of the tested compounds scored in any of these assays.
Eya2 inh = Eya2 (human) phosphatase inhibition; O00167; recombinant Eya2, OMFP fluorescence dephosphorylation (OMFP is methylfluorescein phosphate); hit rate 0.006% among 330,000; Potency, µM (doses to about 76.9 µM), for the others: at the top dose activity, negative = inhibition, most hits filed as inhibitors; AID 488837; note: potency is the fitted concentration of half-maximal effect; % is set by controls: 0 for no effect and ±100 for the full control effect
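Eya2 protein (added as 0.2 uM solution) was preincubated with compound for 10 min at ambient temperature in 50 mM HEPES pH 7.5, 50 mM NaCl, 5 uM MgCl2, 0.05% BSA, 1 mM DTT. OMFP (added at 50 uM) then reacted 10 min; fluorescence read at 485/525 nm.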
D1 antagonist = blocks dopamine activation of the human D1 receptor. P21728. HEK293 TREx D1 cells, calcium flux, dopamine EC80; stronger effect = lower value. activity change, negative = inhibition, % at 10 µM. hit rate 3.2% among 360,000; in the data active = activity change below about -30%; note: % is set by controls: 0 for no effect and ±100 for the full control effect
Target sequence (P21728 whole entry, looked up): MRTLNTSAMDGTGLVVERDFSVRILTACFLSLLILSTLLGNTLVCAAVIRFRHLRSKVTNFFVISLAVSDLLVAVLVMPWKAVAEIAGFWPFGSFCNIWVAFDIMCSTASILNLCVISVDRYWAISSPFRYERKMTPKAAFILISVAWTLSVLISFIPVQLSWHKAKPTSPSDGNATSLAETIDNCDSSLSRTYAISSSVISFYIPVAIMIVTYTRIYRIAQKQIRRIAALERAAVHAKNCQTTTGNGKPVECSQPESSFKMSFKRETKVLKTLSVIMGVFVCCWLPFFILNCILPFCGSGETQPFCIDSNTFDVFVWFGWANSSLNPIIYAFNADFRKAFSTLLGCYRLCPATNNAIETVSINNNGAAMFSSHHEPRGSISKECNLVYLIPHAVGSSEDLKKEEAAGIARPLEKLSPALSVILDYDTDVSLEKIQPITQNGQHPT
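HEK293 T-REx cells expressing inducible, force-coupled D1 receptor; no-wash Ca dye, 30–90 min RT. Cmpd → 180 s read at 1 Hz → EC80 DA → 180 s read.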
D1 agonist = activates the human D1 dopamine receptor. P21728. HEK293 T-REx D1 cells, calcium flux, agonist mode. activation, % at 2 µM. hit rate 1% among 360,000. AID 504660; in the data active = activation above about 30%; note: 0% is about no effect
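Tetracycline-induced HEK293 TREx D1 cells, force-coupled to calcium signalling, were dye-loaded with a no-wash calcium kit. Compound was pin-added after a 10 s baseline. Fluorescence was read kinetically at 1 cycle/s for 180 s, with calcium rises flagged as agonism.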
USP2a block = blocks human ubiquitin-specific protease USP2a; Potency, µM (top dose mostly 38.3 µM), for inactives: at the highest dose activity change, negative = inhibition, usual class: inhibitors; hit rate 0.01% among 330,000; USP2 core, Ub-CHOP2 coupled fluorogenic reporter, 485/531; O75604;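 note: potency is the fitted concentration of half-maximal effect; plate controls were DMSO wells for no effect and full inhibition by NEM control for full effect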
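Cell-free coupled assay: 10nM USP2 core preincubated 30min RT with compound in Tris-HCl pH 8.0/CaCl2/CHAPS buffer, then 25nM Ub-CHOP2 and 25nM reporter substrate; fluorescence (Ex 485/Em 531) read after 60min RT, normalized to NEM inhibition, concentration-response curves fitted.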
GALK inh = inhibitors of human galactokinase | Purified GALK, Kinase-Glo residual ATP luminescence | Potency, µM (top dose mostly 57.5 µM), inactives show at the top dose activity change, negative = inhibition, hits mostly inhibitors | P51570 | hit rate 0.007% among 270,000; note: potency is the fitted concentration of half-maximal effect; % is set by controls: 0 for no effect and ±100 for the full control effect
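Human GALK (5 nM) with 35 uM ATP and 100 uM galactose in 20 mM HEPES pH 8.0, 5 mM MgCl2, 60 mM NaCl, 1 mM DTT, 0.01% BSA. After 1 h at room temperature, leftover ATP was read by Kinase-Glo Plus luminescence.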
D1 potentiator = enhances dopamine response at the human D1 receptor; hit rate 0.036% among 360,000; potentiation, % at 10 µM; HEK293 TREx D1 cells, calcium flux, dopamine EC20 potentiation; P21728; AID 504651; in the data active = potentiation above about 30%; note: 0% is about no effect
Active calls of the source: *; . = not tested or not shown. Unless noted, calls come from the whole dose curve; as a rule, active = well fitted inhibition curve with a large enough effect; inconclusive = small, poorly fitted or top-dose-only effect, or effect the other way; inactive = flat fitted curve, though single readings scatter.

SMILES	Eya2 inh	D1 antagonist	D1 agonist	USP2a block	GALK inh	D1 potentiator
CCCN(C(=O)c1ccc2c(=O)n3c(nc2c1)CCCCC3)c1cccc(Cl)c1	.	1.3	-0.6	.	.	-1.4
CC(O)[C@H]1CC[C@H]2[C@@H]3CC[C@H]4C[C@H](O)CC[C@]4(C)[C@H]3[C@H](O)C[C@]12C (some centres not stated)	6.9%	-50.1*	71.7*	-0.8%	.	-2.8
O=C(Oc1ccc(Nc2ncnc3ccccc23)cc1)c1cccnc1	11.5%	-47.1*	-0.9	2.7%	-1.4%	-2.7
COc1ccc(NC2CCCN(C(=O)CCN3CCCC3=O)C2)cc1 (configuration not stated)	5.4%	4.0	1.1	0.6%	3.2%	-1.0
C=CCn1c(SCCCC)nc(O)cc1=O	-5.4%	-14.6	79.5*	-1.1%	2.5%	3.6
Brc1ccc(CNc2ccc3ncccc3c2)cc1	4.3%	-40.5*	14.3	-0.3%	4.7%	-6.6
Cc1ccc(Cl)cc1N1CCN(C(=O)c2cn(C)c3ccc(S(=O)(=O)N4CCCC4)cc3c2=O)CC1	.	1.2	2.2	.	.	-1.9
Cc1ccc(Oc2nnc(-c3cccs3)c3ccccc23)cc1	1.6%	13.7	0.3	-0.3%	0.0%	-1.4
COc1ccc(OC)c(C2/C(=C(/O)c3ccccc3)C(=O)C(=O)N2Cc2ccco2)c1 (configuration not stated)	1.4%	-8.7	2.0	1.5%	-2.1%	-5.7
CN(C)S(=O)(=O)Oc1ccsc1C(=O)Nc1ccc(Br)cc1	9.3%	-1.0	1.8	-5.3%	9.0%	-6.4
CCN1C(=O)C(CC(=O)Nc2ccc(OC)cc2)N(Cc2ccc(OC)c(OC)c2)C1=S (configuration not stated)	8.6%	6.4	1.4	-1.4%	9.4%	1.6
Cc1nc2cc(-c3ccccc3)nn2c(C)c1CCC(=O)NCc1ccco1	24.0%	-31.5*	4.4	1.1%	1.6%	.
COc1ccc(C(CCNCc2ccc(OC(C)C)cc2)C(C)C)cc1 (configuration not stated)	-21.5%	11.7	31.0*	-2.5%	-3.8%	1.4
CCCCCc1cc(=O)oc2c(C(CCN3CCN(c4ccccc4)CC3)c3ccc(N(C)C)cc3)c(OC)cc(OC)c12 (configuration not stated)	-9.8%	-27.0	2.8	0.0%	4.0%	-5.0
Cc1cccc(C)c1NC(=O)CSc1nnc(-c2cnccn2)n1C	-12.8%	-50.8*	1.2	5.1%	0.0%	-4.2
COc1ccc(CCN(C)CCC(=O)Nc2cccc(C)c2)cc1OC	14.7%	-32.6*	3.2	2.8%	-1.2%	-4.9
Cc1ccc(-c2nnc(Nc3ccc4c(c3)OCO4)c3ccccc23)cc1S(=O)(=O)NCCO	-0.7%	-33.6*	0.7	6.2%	1.5%	-6.0
CC(C)(c1ccccc1)c1ccc(OCCn2cnc3ccccc3c2=O)cc1	-8.2%	4.9	33.5*	-5.8%	-0.2%	6.1
N=C1c2ccccc2CN1c1ccc(N2CCOCC2)c(S(=O)(=O)Nc2ccc(Cl)cc2)c1	5.1%	-7.4	83.3*	-2.6%	8.2%	-2.6
COc1ccc(-n2cnc3cc(NS(=O)(=O)c4ccc(C)cc4)ccc32)cc1	-28.6%	-4.3	4.0	4.3%	-3.6%	-2.4
Cc1ccc(OCc2nc(-c3ccc(C(=O)N4CCN(c5ccccc5)CC4)cc3)oc2C)cc1	.	3.0	2.3	.	.	-0.3
Cc1c(Cl)cccc1NC(=O)CSc1ncc2c(n1)-c1ccccc1N(C)S2(=O)=O	.	14.7	1.3	.	.	2.3
COc1ccc(CNC(=S)NNC(=O)c2cc3ccccc3o2)cc1	-3.9%	3.5	-0.2	-0.8%	-2.0%	-6.5
CCCOc1ccc(C(=O)Nc2ccc(Cl)cn2)cc1	-14.5%	-49.8*	-0.2	5.2%	1.8%	-4.0
O=C1CCCC(=O)N1c1ccc(N2CCN(c3ccccc3)CC2)c([N+](=O)[O-])c1	3.2%	-45.6*	4.5	-2.0%	-0.1%	-6.7
Clc1ccc(CCNC(c2cccc(Cl)c2)c2nnc(-c3ccccc3)o2)cc1 (configuration not stated)	.	11.4	24.1	.	.	-0.7
Cc1ccc(NC(=O)C2CC(=O)N/C(=N/N=C/c3ccco3)S2)cc1C (configuration not stated)	-5.9%	-82.6*	3.1	2.6%	0.1%	-3.6
CCc1ccc(Sc2cc(C(=O)NC(C)CC)c3ccccc3n2)cc1 (configuration not stated)	.	-27.3	0.9	.	.	-0.9
